In test [1] the test system is MDA-MB-231. Description: kynurenine production, fold change vs DMSO IFNg/TNF control; higher = more kynurenine produced (less inhibition). The note with it: pre-treatment time: 18 h then 24 h IFNg/TNF. An outline of the steps: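 MDA-MB-231 cells were seeded in 96-well plates at 7 × 10^4/well and, 24 h later, pre-treated for 18 h with each natural product in 0.1% DMSO. They were then stimulated for 24 h at 37°C with IFNγ (1 U/ml) and TNF (6.25 ng/ml). Supernatants were treated with trichloroacetic acid and p-dimethylaminobenzaldehyde and read at 492 nm against 0–100 μM standards. Kynurenine production is expressed as fold change over cytokine-stimulated vehicle wells on the same plate and, in the first screening round, averaged across duplicate plates.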

In test [2] the test system is MDA-MB-231. Description: cell viability relative to vehicle unstimulated control (fraction); higher = more viable cells. The note with it: pre-treatment time: 18 h then 24 h IFNg/TNF.

Among the data in the supplement of paper PMC13094657 are kynurenine production and cell viability values, retold here.

± gives the standard deviation of the averaged measurements.
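Wherever cell viability relative to vehicle unstimulated control is given: viability of the cells left after supernatant collection, read with Deep Blue dye added for 4 h, as absorbance at 570 nm minus 600 nm.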

Regarding `CC(C)=CC/C=C(/C)[C@H]1CC[C@@]2(C)[C@@H]1[C@@H](O)CC1[C@@]3(C)CCC(O[C@@H]4O[C@H](CO)[C@@H](O)[C@H](O)[C@H]4O)C(C)(C)C3CC[C@]12C` (stereo partly specified) [Ginsenoside Rh3] (compound dose: 10 uM), the kynurenine production in test [1] came out at 0.858 ± 0.029.

In the case of `C=C1C(=O)O[C@@H]2C[C@@]3(C)CCCC(=C)[C@@H]3C[C@H]12` [Isoalantolactone] (compound dose: 10 uM), the cell viability in test [2] was 0.951 ± 0.082. Also, in test [1], the kynurenine production was 0.255 ± 0.077.

In the case of `CC1(C)CC[C@]2(C)CC[C@]3(C)C(=CC[C@@H]4[C@@]5(C)CC[C@@H](O)[C@](C)(C(=O)O)[C@@H]5CC[C@]43C)[C@@H]2C1` [alpha-Boswellic acid] (compound dose: 10 uM), the cell viability in test [2] stood at 0.953 ± 0.011. For the same compound, in test [1], the kynurenine production was determined as 0.911 ± 0.028.

On to `C=C1[C@H](OC(=O)C(C)C)[C@@H](O)[C@@H](OC(C)=O)C(C)(C)/C=C/[C@H](C)[C@H](OC(C)=O)[C@@]2(O)C[C@@](C)(OC(C)=O)[C@H](OC(=O)c3ccccc3)[C@@H]2[C@H]1OC(C)=O` [Jatrophane 4] (compound dose: 10 uM), for which the cell viability in test [2] is 1.1 ± 0.017. The kynurenine production in test [1] is 0.7528 ± 0.0061.

As to `C[C@H]1O[C@@H](Oc2c(-c3cc(O)c(O)c(O)c3)oc3cc(O)cc(O)c3c2=O)[C@@H](O)[C@@H](O)[C@@H]1O` [Myricitrin] (compound dose: 10 uM), the cell viability in test [2] was determined as 0.988 ± 0.021. In addition, in test [1], the kynurenine production came out at 0.694 ± 0.16.

On to `CC(C)=CCCC(C)(OC1OC(CO)C(O)C(O)C1O)C1CCC2(C)C1C(O)CC1C3(C)CC(O)C(OC4OC(CO)C(O)C(O)C4OC4OC(CO)C(O)C(O)C4O)C(C)(C)C3CCC12C` (stereo unspecified) [Gypenoside XLVI] (compound dose: 10 uM), for which, in test [2], the cell viability is 1.03 ± 0.27. Further, in test [1], the kynurenine production is 0.812 ± 0.16.

For `CC[C@@H](C(=O)[C@@H](C)[C@@H](O)[C@H](C)CCc1ccc(C)c(O)c1C(=O)O)[C@H]1O[C@](CC)([C@H]2CC[C@](O)(CC)[C@H](C)O2)C[C@@H]1C` [Lasalocid] (compound dose: 10 uM), in test [2], the cell viability was found to be 0.877 ± 0.017. Moreover, the kynurenine production in test [1] stood at 0.509 ± 0.022.

Regarding `COC(=O)[C@H]1[C@H]2C[C@@H]3c4[nH]c5cc(OC)ccc5c4CCN3C[C@H]2C[C@@H](OC(=O)c2cc(OC)c(OC)c(OC)c2)[C@@H]1OC` [Reserpine] (compound dose: 10 uM), the cell viability in test [2] was found to be 0.954 ± 0.028. The kynurenine production in test [1] stood at 1.02 ± 0.067.

On to `CC(C)=CCC[C@](C)(O[C@@H]1O[C@H](CO)[C@@H](O)[C@H](O)[C@H]1O)[C@H]1CC[C@]2(C)[C@@H]1[C@H](O)C[C@@H]1[C@@]3(C)CC[C@H](O)C(C)(C)[C@@H]3[C@@H](O[C@@H]3O[C@H](CO)[C@@H](O)[C@H](O)[C@H]3O[C@@H]3OC[C@@H](O)[C@H](O)[C@H]3O)C[C@]12C` [Notoginsenoside R1] (compound dose: 10 uM), for which the cell viability in test [2] came out at 0.909 ± 0.066. The kynurenine production in test [1] came out at 1 ± 0.038.

As to `C=C[C@@]1(C)CC(=O)[C@]2(O)[C@@]3(C)[C@@H](O)CCC(C)(C)[C@@H]3[C@H](O)[C@H](OC(C)=O)[C@@]2(C)O1` [Forskolin] (compound dose: 10 uM), the cell viability in test [2] amounted to 0.785 ± 0.079. Further, in test [1], the kynurenine production turned out to be 1.37 ± 0.25.

As to `C[C@H]1O[C@@H](O[C@H]2CC[C@@]3(C)[C@@H](CC[C@]4(C)[C@@H]3C=CC3=C5CC(C)(C)CC[C@]5(CO)[C@H](O)C[C@]34C)[C@]2(C)CO)[C@H](O)[C@@H](O[C@@H]2O[C@H](CO)[C@@H](O)[C@H](O)[C@H]2O)[C@H]1O` [Saikosaponin B2] (compound dose: 10 uM), the cell viability in test [2] was 1.047 ± 0.0068. Besides, the kynurenine production in test [1] is 0.739 ± 0.04.

`C/C1=C\CCC2=C[C@@H](OC2=O)c2c(C)coc2C1` [Linderalactone] (compound dose: 10 uM): the cell viability in test [2] was 0.998. Also, the kynurenine production in test [1] worked out at 0.815 ± 0.018.

For `COc1cc2c(cc1O)C(Cc1ccc(O)cc1)[N+](C)(C)CC2` (stereo unspecified) [Magnocurarine] (compound dose: 10 uM), the cell viability in test [2] was 1.02 ± 0.014. For the same compound, the kynurenine production in test [1] turned out to be 0.937 ± 0.083.

For the compound `CC1=CC(=O)[C@@H]2C[C@H]1C2(C)C` [Verbenone] (compound dose: 10 uM), the cell viability in test [2] stood at 1.128 ± 0.0013. Besides, in test [1], the kynurenine production worked out at 1.25 ± 0.13.

Take `CC(=O)O[C@H]1CC/C(C)=C/CC/C(C)=C/C[C@]2(C(C)C)CC[C@@]1(C)O2` [Incensole Acetate] (compound dose: 10 uM): the cell viability in test [2] was 1.11 ± 0.01. Further, the kynurenine production in test [1] worked out at 0.941 ± 0.18.

As to `CC(=O)O[C@H]1C(=O)[C@@]2(C)[C@H]([C@H](OC(=O)c3ccccc3)[C@]3(O)C[C@H](OC(=O)[C@H](O)[C@@H](NC(=O)c4ccccc4)c4ccccc4)C(C)=C1C3(C)C)[C@]1(OC(C)=O)CO[C@@H]1C[C@@H]2O` [Paclitaxel] (compound dose: 10 uM), the cell viability in test [2] was 0.827 ± 0.035. Moreover, the kynurenine production in test [1] came to 0.317 ± 0.017.
